ELG1 genotoxic: induces genotoxicity in HEK293T cells with luciferase-tagged ELG1; actives 1.3% (n = 330,000); HEK293T ELG1-luciferase reporter, luminescence, 16 h; Potency, µM (top dose mostly 46 µM), hits mostly activators; further: nearly all actives have a fitted effect of over 60% in size
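Screening used a luciferase reporter fused to human ELG1 in HEK293T cells. Luminescence was read on a CCD plate imager after 16 hr exposure and 30 min ONE-Glo incubation.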
p53 reactivator: re-activators of mutant p53 | AID 504706 | H1299 p53-A138V BP100-luciferase reporter, luminescence, 24 h | Potency, µM (doses to about 92.2 µM), most hits filed as activators | actives 0.063% (n = 320,000); further: nearly all actives have a fitted effect of over 45% in size
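H1299 (p53-null), stable ts p53-A138V + BP100-Luc; 1000 cells/well, Opti-MEM/10% FBS; cpd 4 pt, 1:5; 24 h, 37 deg C, 5% CO2; detection reagent 10 min RT; luminescence.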
FLuc modulator: inhibits or activates purified firefly luciferase, miR-21 counter-screen; purified FLuc, Km substrates, luminescence inhibition; actives 6.9% (n = 360,000); Potency, µM (highest dose often 57.5 µM), usual class: inhibitors; P08659; further: nearly all actives have a fitted effect of over 55% in size
Target sequence (P08659 whole entry, looked up): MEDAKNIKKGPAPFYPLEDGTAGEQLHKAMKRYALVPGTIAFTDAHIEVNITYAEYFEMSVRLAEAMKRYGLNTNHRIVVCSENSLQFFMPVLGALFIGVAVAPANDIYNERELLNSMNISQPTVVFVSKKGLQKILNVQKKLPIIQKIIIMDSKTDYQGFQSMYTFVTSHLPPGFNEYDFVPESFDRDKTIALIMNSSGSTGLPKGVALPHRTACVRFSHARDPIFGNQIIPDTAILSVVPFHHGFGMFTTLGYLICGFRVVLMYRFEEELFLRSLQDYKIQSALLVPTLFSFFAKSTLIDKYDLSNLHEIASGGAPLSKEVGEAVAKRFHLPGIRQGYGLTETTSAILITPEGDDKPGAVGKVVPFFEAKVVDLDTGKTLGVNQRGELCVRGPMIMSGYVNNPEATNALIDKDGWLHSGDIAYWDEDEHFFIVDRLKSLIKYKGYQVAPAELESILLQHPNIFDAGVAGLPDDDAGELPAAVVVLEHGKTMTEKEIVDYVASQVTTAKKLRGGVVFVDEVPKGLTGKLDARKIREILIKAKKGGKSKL
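Purified P. pyralis luciferase (10nM final) with 10uM D-luciferin and 10uM ATP (Km levels) in 50mM Tris acetate pH 7.5, 10mM Mg acetate, 0.01% Tween-20, 0.05% BSA; qHTS 6-point titration, ~60 µM downward; luminescence read.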
Rab9 promoter act: activators of Rab9 promoter | Huh7 Rab9 promoter-luciferase reporter, luminescence, 24 h | Potency, µM (doses to about 9.22 µM), actives largely listed as activators | actives 2.8% (n = 320,000) | AID 485297; further: nearly all actives have a fitted effect of over 60% in size
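Stable Rab9-luc Huh7, 1500 cells/well, 2 h settle; cmpd in DMSO, 24 h, 37 °C/5% CO2; luciferase reagent 10 min RT; luminescence.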
SMN2 splice enh: SMN2 splice variant enhancement. HEK293 SMN2-luciferase splicing reporter, luminescence, 30-36 h. AID 1458. Potency, µM (titrated, usually from 46.1 µM), hits mostly activators. actives 2.8% (n = 210,000); further: nearly all actives have a fitted effect of over 55% in size
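qHTS luciferase splicing reporter: luminescence rises when SMN2 exon 7 is included in transfected HEK293 cells. Compound exposure lasted 30-36 h at 37C, with 4.5 mM final sodium butyrate as control, followed by a ONE-Glo read.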
NPC1 prom act: NPC1 promoter activation. Huh7 NPC1 promoter luciferase reporter, 24 h. Potency, µM (titrated, usually from 9.22 µM), most hits filed as activators. actives 2.4% (n = 320,000). AID 485313; further: nearly all actives have a fitted effect of over 60% in size
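Stable NPC1-promoter luciferase Huh7 line; cpd (DMSO) 24 h, 37 °C, 5% CO2; Amplite luciferase reagent 10 min RT; luminescence readout. qHTS format.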
Numbers stand for hits; . = inactive; ? = inconclusive; / = no result given; [ ] = dose if it differs, or a comment. Shown are actives, neighbours in structure and some others; about 7.3% of the full set was active somewhere. The call rests on the fitted dose curve; in most records, active means well fitted curve in the direction sought with a large enough effect; inconclusive means small, poorly fitted or top-dose-only effect, or another doubt; inactive means no such curve, though single readings can be large; an effect the other way counts as inactive or inconclusive.

SMILES	ELG1 genotoxic	p53 reactivator	FLuc modulator	Rab9 promoter act	SMN2 splice enh	NPC1 prom act
COC(=O)c1cc(OC)c(OC)cc1NC(=O)c1cc(-c2ccccc2)nc2ccccc12	.	.	.	.	.	.
CC(C)(C)NC(=O)CSc1nc2ccc(NC(=O)CSc3nnc(N)s3)cc2s1	.	.	12µM	.	.	.
Cc1nc2c(c(C)c1CCC(=O)NCc1ccccc1)c(=O)n(C)c(=O)n2C	/	/	.	/	?	/
Cc1nc2cc(NC(=O)Nc3ccc(Br)cc3)ccc2o1	?	.	2.4µM	0.5µM	11µM	1.8µM
Nc1cc(Cl)nc(N/N=C/c2c(O)ccc3ccccc23)n1	?	?	2.69µM	2.51µM	?	?
CCCCN1CCCc2cc(CN(CCCN3CCOCC3)C(=O)Nc3ccc(CC)cc3)ccc21	/	/	.	/	/	/
O=C(O)c1ccc(NC2=C/C(=N/S(=O)(=O)c3ccccc3)c3ccccc3C2=O)cc1	.	.	15µM	.	.	.
Cc1cccc(-c2nnc(-c3ccccc3)o2)c1	8.2µM	11.2µM	9.53µM	?	11.2µM	?
COc1ccccc1CCNS(=O)(=O)CCNC(=O)c1ccccc1	.	.	.	.	/	.
N#Cc1ccc(CO/N=C/c2ccccc2)cc1	?	.	24µM	?	?	?
c1ccc(-c2noc(-c3cccnc3)n2)nc1	5.2µM	?	13µM	2µM	11µM	2.8µM
O=C(COc1ccc(Cl)cc1)Nc1sc2c(c1C(=O)Nc1cccc(Cl)c1)CCCC2	/	/	?	/	.	/
Cc1ccc(F)c(Cn2cnc3c(cnn3C(C)(C)C)c2=O)c1Cl	.	.	?	.	/	.
CCOC(=O)c1sc(=N)n(-c2ccc(OC)cc2)c1C	?	.	19µM	.	.	.
Cc1cc(C)cc(-n2ccnc(NCc3ccc(F)cc3)c2=O)c1	/	/	.	/	/	/
Cc1ccccc1NC(=O)c1onc2c1CCCC2	?	?	6µM	2.5µM	?	4.5µM
COc1ccc(OCC(=O)Nc2ccc(NC(=O)c3cccs3)cc2)cc1	.	.	.	.	/	.
Cc1nn(C)c(C)c1NC(=O)c1ccc(Br)o1	.	.	.	.	/	.
O=C(Nc1noc2ccccc12)c1c(F)cccc1F	/	/	7.6µM	/	22µM	/
COC(=O)c1nnn(-c2ccccc2)c1N	.	.	.	.	.	.
CCc1ccc(CNC(=O)c2cnc3sc(N4CCOCC4)nn3c2=O)cc1	/	/	.	/	/	/
c1ccc(B2OC[C@@H]3OB(c4ccccc4)O[C@H]([C@@H]4COB(c5ccccc5)O4)[C@@H]3O2)cc1	/	/	/	/	.[9.22 µM]	/
O=C(COc1ccccc1)Nc1ccc(Cl)cc1Cl	?	.	6.01µM	2.24µM	/	?
CCOC(=O)N1CCC(Nc2ncnc3c2cnn3-c2ccc(Cl)cc2)CC1	12µM	.	?	?	.	?
O=C(CCC1CCCC1)Nc1ccc(OCC(=O)N2CCOCC2)cc1	.	?	4.78µM	.	.	.
SMILES	ELG1 genotoxic	p53 reactivator	FLuc modulator	Rab9 promoter act	SMN2 splice enh	NPC1 prom act
CC(=O)Nc1ccc(C)cc1-c1nc2ccccc2n(CC(=O)Nc2cc(Cl)ccc2C)c1=O	/	/	.	/	/	/
O=C(Nc1nc2ccccc2s1)c1ccccc1[N+](=O)[O-]	?	28.2µM	16.9µM	?	/	?
Cn1nc(-c2ccc(C(=O)Nc3ccc(OC(F)(F)F)cc3)cc2)c2ccccc2c1=O	/	/	.	/	/	/
CCN(CC)c1ccc(CNc2ccc3c(c2)ncn3C(C)(C)C)cc1	.	.	?	.	/	.
Cc1cc(C(=O)OCC(=O)Nc2cc(Cl)ccc2C)c(C)o1	.	.	.	.	/	.
CCCCOc1ccc(-c2nc(SCC(N)=O)n[nH]2)cc1	.	.	11µM	.	.	?
N/C(=N\OC(=O)c1ccc(Cl)cc1)c1[nH]ncc1Br	?	?	0.13µM	3.2µM	/	?
CN1CCCN(C(=O)c2ccccc2Cl)CC1	.	.	.	.	/	.
COc1cc(OC)c(NC(=O)Cn2c(=O)c(C(F)(F)F)nc3ccccc32)cc1Cl	/	/	.	/	/	/
Cc1cccc(NS(=O)(=O)c2ccc(C)c(C(=O)OCC(=O)Nc3cc(C)on3)c2)c1	.	.	.	.	20µM	.
CC1CCCCN1C(=O)c1cc(-c2ccc(Cl)c(Cl)c2)on1 (centres undefined)	?	?	12µM	2.51µM	?	3.98µM
CCC(=O)N1CCc2cc(Br)cc(S(=O)(=O)CCC(=O)NCCc3ccc(Cl)cc3)c21	/	/	.	/	.	/
CCCC(=O)Nc1ccc(NC(=O)c2cc3ccccc3o2)c(OC)c1	.	/	?	2.5µM	/	4µM
CCC(=O)N1CCc2cc(Br)cc(S(=O)(=O)CCC(=O)N(C)c3cccc(C)c3)c21	/	/	.	.	.	.
C/C(=N\NC(=O)c1cc2ccccc2cc1O)c1cccs1	?	?	3.8µM	0.63µM	/	0.56µM
CCOC(=O)Cc1csc(NC(=O)Nc2ccc(Cl)cc2)n1	.	.	6µM	.	/	.
Cc1cc(C(=O)COC(=O)COc2ccccc2C#N)c(C)n1CC1CCCO1 (centres undefined)	.	.	3µM	.	/	.
COc1ccc(/C=N/NC(=O)c2ccco2)cc1OCc1ccccc1	.	.	.	.	/	.
CCC(=O)c1ccc(OCCSc2ncccn2)cc1	3.7µM	.	19µM	2µM	7.9µM	4µM
COc1ccc(CCNC(=O)c2c(C)oc3ncnc(N4CCOCC4)c23)c(OC)c1	/	/	.	/	/	/
COc1ccc(NS(=O)(=O)c2ccc3c(c2)N(C(C)=O)CC(C)S3)c(OC)c1 (centres undefined)	.	.	.	.	/	.
CCOc1ccc(C(=O)NCC2OCCc3ccccc32)cc1 (centres undefined)	.	?	17µM	.	.	.
COc1ccc(NC(=O)C2(S(=O)(=O)c3ccc(C)cc3)CC2)c(OC)c1	/	/	.	/	.	/
Cc1ccc(NC(=O)C(NS(=O)(=O)c2ccc3c(c2)CCC(=O)N3)c2ccccc2)cc1C (centres undefined)	/	/	?	/	.	/
Cc1ccc(NC(=O)CSc2nnc(C)n3c2cc2sccc23)c(C)c1	/	/	.	/	/	/
SMILES	ELG1 genotoxic	p53 reactivator	FLuc modulator	Rab9 promoter act	SMN2 splice enh	NPC1 prom act
CC(NC(=O)CN1C(=O)NC2(CCCCCC2)C1=O)c1ccccc1Cl (centres undefined)	.	.	.	.	/	.
COc1cc(OC)cc(N2C(=O)N(Cc3ccc(C(C)(C)C)cc3)c3ccccc3S2(=O)=O)c1	/	/	.	/	/	/
Cc1ccc(-c2nc(-c3ccccc3)no2)c(Cl)c1	0.259µM	.	0.0849µM	3.98µM	.	2.82µM
NC(=O)c1ccccc1-c1nc(-c2ccccc2)no1	?	.	23.9µM	?	.	?
COc1ccccc1CNC(=O)CSc1nc(=O)[nH]c2c1CCC2	/	/	.	/	/	/
Cc1cnc(NC(=O)C2CCCO2)s1 (centres undefined)	.	.	.	.	.	.
CCCC(=O)Nc1ccc(C(=O)/C=C/c2ccc(SC)cc2)cc1	.	.	?	.	.	.
Cn1c(=O)n(C)c2cc(N3CCOCC3)c(NS(=O)(=O)c3ccc(Br)cc3)cc21	/	/	.	/	13µM	/

Screening results from PubChem.
